From PubChem BioAssay (NCI)
Compounds without any hit were thinned out: in the full panel of roughly 79,000, 15% have a hit. Rule as the data show it: active = growth inhibition above about 70%; inactive = the rest.

Legend:
[1] = NCI Yeast Anticancer Drug Screen. Data for the rad50 strain (AID 155);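 also: 0% = growth of vehicle-only cultures of the same strain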; details: S. cerevisiae rad50 strain growth inhibition; at 50.0 µM; stronger effect = higher value
Outline: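 Relative growth inhibition (compound vs vehicle) was measured in yeast with a defined repair-gene alteration.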

[2] = NCI Yeast Anticancer Drug Screen. Data for the mec2-1 strain (AID 157); details: S. cerevisiae mec2-1 strain, at 50.0 µM, stronger effect = higher value
Outline: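 Cells of the genetically defined mec2-1 yeast strain are incubated with test compound. Inhibition of growth is calculated against vehicle-treated controls.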

[3] = NCI Yeast Anticancer Drug Screen. Data for the sgs1 mgt1 strain (AID 161);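 also: 0% = growth of cultures given vehicle only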; details: S. cerevisiae sgs1 mgt1 strain, at 50.0 µM, stronger effect = higher value
Outline: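 Test agents were incubated with a DNA-repair-mutant yeast strain. Growth was then read and compared against vehicle-treated controls.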

[4] = NCI Yeast Anticancer Drug Screen. Data for the cln2 rad14 strain (AID 165);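 also: 0% = growth equal to vehicle treated cultures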; details: S. cerevisiae cln2 rad14 strain, at 50.0 µM, stronger effect = higher value
Outline: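 The screen exposed genetically defined yeast (cln2 rad14) to test compounds and scored growth inhibition relative to vehicle-treated controls.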

[5] = NCI Yeast Anticancer Drug Screen. Data for the bub3 strain (AID 167); details: S. cerevisiae bub3 mutant strain, at 50.0 µM, stronger effect = higher value
Outline: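 Screening used yeast with an engineered genetic alteration affecting cell cycle control. Compound-exposed cultures were compared with vehicle cultures, and reduced growth was taken as inhibition.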

[6] = NCI Yeast Anticancer Drug Screen. Data for the mlh1 rad18 strain (AID 175); details: S. cerevisiae mlh1 rad18 strain growth inhibition; at 50.0 µM; stronger effect = higher value
Outline: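 Compound-treated yeast growth, normalised to vehicle controls. Strain bears defined DNA repair mutations.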

Measured: growth inhibition

CC(=O)Cc1ccco1
inactive: [1] 14.5% | [2] -3.35% | [3] -8.8% | [4] 22.5% | [5] -2.2% | [6] -10.7%

CCCC(=O)Oc1ccccc1C1CCCCC1
inactive: [1] 15.9% | [2] 23.8% | [3] 12.3% | [4] 21.3% | [5] 7.35% | [6] 3.45%

Oc1ccc(N=Cc2ccc3ccccc3n2)cc1
inactive: [1] 36% | [2] 1.55% | [3] 19.1% | [4] 10.3% | [5] -19.8% | [6] 4.2%

CC(=O)Nc1ccc(Br)cc1C
inactive: [1] 25.1% | [2] 1.95% | [3] 2.25% | [4] -10.9% | [5] -2.4% | [6] 30.6%

C#CC(C)(O)c1ccccc1 (stereo unspecified)
inactive: [1] -1.15% | [2] -22.1% | [3] -7.75% | [4] -21.6% | [5] -1.95% | [6] -11.6%

CC1OC(=O)C(O)=C1O (stereo unspecified)
inactive: [1] -5.15% | [2] -10.6% | [3] -5.75% | [4] 8.75% | [5] 8.85% | [6] -20.6%

O=C(O)CCCc1ccc2c(c1)CC1(C2)Cc2cc3c(cc2C1)CCCC3
inactive: [1] -11.7% | [2] -32.4% | [3] -16.9% | [4] 24.2% | [5] 18.4% | [6] 7.4%

N#CC(NNC(=O)Cc1ccccc1)c1c(O)ccc2ccccc12 (stereo unspecified)
inactive: [1] 7.45% | [2] -4.9% | [3] 4.5% | [4] -18.2% | [5] -3.15% | [6] -7.25%

O=C1c2ccccc2C(O)(c2ccc(O)cc2)c2ccccc21
inactive: [1] -3.25% | [2] 0.1% | [3] -0.95% | [4] -0.3% | [5] 6.1% | [6] 6.2%

COc1cc(/C=C2\C=Cc3ccccc32)ccc1N(C)C
inactive: [1] 5.45% | [2] -13.2% | [3] -6.85% | [4] -54.4% | [5] 3.8% | [6] -15.5%

O=S(=O)(c1cccc(C(F)(F)F)c1)N(CCCCN(S(=O)(=O)c1cccc(C(F)(F)F)c1)S(=O)(=O)c1cccc(C(F)(F)F)c1)S(=O)(=O)c1cccc(C(F)(F)F)c1
inactive: [1] -13.8% | [2] -11.6% | [3] -20.7% | [4] -20.2% | [5] -19.2% | [6] -6.6%

CCC1(C)CC(C)(C)c2cc(C(C)=O)c(C)cc21 (stereo unspecified)
inactive: [1] 8.1% | [2] -1.05% | [3] -4.7% | [4] -29.5% | [5] 11.3% | [6] 4.15%

[Cl][Pt+2][Cl].[NH-]CC(O)c1ccc2oc3ccccc3c2c1.[NH-]CC(O)c1ccc2oc3ccccc3c2c1 (stereo unspecified)
inactive: [1] -23.3% | [2] -11.2% | [3] -30.6% | [4] -21.1% | [5] 7.35% | [6] 17.6%

CC(C)CCCC(C)C1CCC2C3CCC4=C/C(=N/O)CCC4(C)C3CCC12C (stereo unspecified)
inactive: [1] 40.2% | [2] 12.2% | [3] 40.8% | [4] 34.5% | [5] 25.2% | [6] 32.6%

CCCCn1cnc2ccc(N)cc2c1=O
inactive: [1] -1.7% | [2] 1.85% | [3] 15.3% | [4] -1.7% | [5] 16.2% | [6] 2%

CC1(C)C2CC(=O)C1(C)C(OCc1ccccc1)C2 (stereo unspecified)
inactive: [1] -21.2% | [2] 12.6% | [3] 6.1% | [4] 22.1% | [5] -18.1% | [6] 5.1%

CC(=O)Nc1ccc(S(=O)(=O)N/N=C/c2ccco2)cc1
inactive: [1] 23.1% | [2] 1.2% | [3] 5.7% | [4] -30.6% | [5] 4.1% | [6] 33.6%

c1ccc(-c2nnc(SCc3nc4ccccc4[nH]3)o2)cc1
inactive: [1] 5.65% | [2] 9.75% | [3] 29.8% | [4] 36.3% | [5] 20.4% | [6] 52%

COC(=O)c1[nH]c(=O)[nH]c(=S)c1N
inactive: [1] 7.75% | [2] 21% | [3] -10.6% | [4] -20.6% | [5] -17.8% | [6] -15.8%

O=C(O)Cc1ccccc1[N+](=O)[O-]
inactive: [1] 8.55% | [2] -12.1% | [3] -10.9% | [4] -16.9% | [5] -21.8% | [6] -3.95%

Cc1ccc(Br)cc1C(=O)O
inactive: [1] 20.8% | [2] 2.25% | [3] 15.2% | [4] 13.8% | [5] -6.1% | [6] 15.4%
